For the experiment, the system named is Trypanosoma brucei. As to the kind of experiment: Trypanosoma brucei 72 hour study. It is filed as functional, organism-based. Set-up: scale not given: in the data most compounds retested in dose-response had high values.

Out of some 66,000 compounds screened, about 960 (1.5%) showed an effect of 50% or more. The full list was thinned out, with strong results kept by preference.

As for `CC(C)(N)C(=O)N1CCC(c2nccnc2Oc2cccc(F)c2)CC1`, the “Percent Effect” value (30.3 µM, […]) was 6.584%. With `O=C1NCC(c2ccc(Cl)cc2)Cc2[nH]c(CCN3CCOCC3)nc21` (stereo not given), the “Percent Effect” value (30.3 µM, […]) is given as -6.17%. In the case of `CCCC1c2cccn2CCN1C(=O)Cn1cnc2sc(C)cc2c1=O` (stereo not given), the “Percent Effect” value (30.3 µM, […]) worked out at -9.094%. Same read-out and setting: as for `NCC(c1ccc(Cl)cc1)N1CCc2sccc2C1` (stereo not given), the figure is 100.3%; as for `O=C(Nc1cccnc1)C1Cc2nc(-c3ccsc3)sc2N1CC1CC1.O=C(O)C(F)(F)F` (stereo not given), 60.89%; as for `C[C@@H]1CN(C2CCN(Cc3nn(C)c4cccc(Cl)c34)CC2)C[C@H](C)O1`, 10.53%.

With `Cc1nc(C)c(C(=O)N2CCc3nc4c(C)csc4c(=O)n3CC2)s1.Cl`, where the note is “30.3 µM, […]”, the “Percent Effect” value came to -52.81%. With `CC(c1cn2ncsc2n1)N1Cc2ncccc2C1=O` (stereo not given), the “Percent Effect” value (30.3 µM, […]) is given as 6.941%. Same read-out and setting: under `COCCN1CCC(CNC(=O)C2(c3cccc(Cl)c3)CC2)C1` (stereo not given) stands 10.42%. As for `CC(C)(C)Nc1nc(-c2cccnc2)c(-c2ccnc(NCCO)n2)s1`, for the setting “30.3 µM, […]”, the “Percent Effect” value is 94.16%. `COCCNCc1cc2c(C)cc(C)cc2n2c(=O)n(C)nc12`: the “Percent Effect” value (30.3 µM, […]) amounted to 39.03%.

Turning to `CC1c2ncc(Cn3cncn3)n2CCN1C(=O)c1ccsc1` (stereo not given), the “Percent Effect” value (30.3 µM, […]) was -6.898%.

Turning to `CS(=O)(=O)N1Cc2ccccc2C2(CCN(C(=O)c3ccno3)CC2)C1`, for the setting “30.3 µM, […]”, the “Percent Effect” value was -25.32%. Take `Fc1cccc(N2CCCC3(CN(Cc4ccncc4)CCO3)C2)c1.O=C(O)C(F)(F)F.O=C(O)C(F)(F)F.O=C(O)C(F)(F)F` (stereo not given): the “Percent Effect” value (30 µM, 30.03 µM) is reported as 7.874%.

As for `Cc1nnc2ccc(N3CCC(C(=O)Nc4nccs4)CC3)nn12`, for the setting “30 µM, 30.03 µM”, the “Percent Effect” value is 0.472%. Same read-out and setting: under `CCNC(=O)NC[C@H]1COCc2nc3cc(OC)ccc3n21` stands 86.68%; under `Cn1cc(CCC(=O)N2C[C@H]3CC[C@@H]2CN(Cc2cccnc2)C3)cn1`, -23.98%. The same measure, in the same setting: under `Cc1nc(NC(=O)C2CCCN(C(N)=O)C2)sc1-c1ccccc1` (stereo not given) stands 57.12%; under `COCCN1CCC(CNC(=O)c2cc(C)cc(C)c2)C1` (stereo not given), 28.41%.

`COc1cccc(N2CCN(CC(O)c3ccc(C)cc3)CC2)c1` (stereo not given): the “Percent Effect” value (30 µM, 30.03 µM) is listed as 17.53%. On to `Cc1nnc(N2CC[C@H](OCC3CC3)[C@@H](Cc3ccccc3)C2)s1.O=C(O)C(F)(F)F`, for which the “Percent Effect” value (30 µM, 30.03 µM) is -16.49%. For the compound `CNc1ncc(-c2ccc(NC(=O)[C@@H]3CCCCN3)cc2)cn1`, the “Percent Effect” value (30.3 µM, […]) came out at 7.595%. In the case of `CCCC(=O)N(CCCN1CCOCC1)c1nc2c(C)ccc(Cl)c2s1.Cl`, the “Percent Effect” value (30.3 µM, […]) was determined as 71.42%. Still for that read-out and setting: as for `CC(=O)NC1CCN(c2ccnc(C3CCNCC3)c2)CC1.O=C(O)C(F)(F)F`, the figure is -10.98%; as for `Cc1cccc(CN2Cc3ncn(C)c3C(COCC(=O)N(C)C)C2)n1.O=C(O)C(F)(F)F.O=C(O)C(F)(F)F.O=C(O)C(F)(F)F` (stereo not given), -54.51%. On to `CCCN(CCC)c1ncc(S(=O)(=O)c2ccc(C)cc2)c(N)n1`, for which, for the setting “30.3 µM, […]”, the “Percent Effect” value was determined as 0.2073%. With `c1ncc2c(n1)CN(c1ncnc3[nH]ccc13)CC2`, where the note is “30 µM, 30.03 µM”, the “Percent Effect” value is listed as -32.45%.

Turning to `COc1cccc(Nc2nc(C3CCNCC3)c3ccccn23)c1.Cl`, under “30.3 µM, […]”, the “Percent Effect” value was 24.37%. For `COc1cccc(OC)c1CN1CC(=O)N(c2ccc(C)cc2)CC1C` (stereo not given), the “Percent Effect” value (30 µM, 30.03 µM) stood at 102.6%. For `CCN(CC)CCn1c(=O)oc2ccccc21.Cl`, the “Percent Effect” value (30 µM, 30.03 µM) is reported as -24.39%.

As for `O=C(O)C(F)(F)F.O=C(c1cccs1)N1CCCC2(COCCN(c3cccnc3)C2)C1` (stereo not given), the “Percent Effect” value (30.3 µM, […]) is listed as -669.5%.

As for `Cc1ccc2c(n1)N(CCN(C)C)CCN(C(=O)c1ccc[nH]1)C2.O=C(O)C(F)(F)F.O=C(O)C(F)(F)F`, the “Percent Effect” value (30 µM, 30.03 µM) is reported as 4.99%. Regarding `Cc1cc(O)ccc1-c1cc(-c2cnn(C)c2C2CC2)c(C#N)c(N)n1`, the “Percent Effect” value (30.3 µM, […]) is listed as 53.81%. Take `CC(C)c1nn(C)cc1CNCc1cccnc1N(C)C.Cl`: the “Percent Effect” value (30 µM, 30.03 µM) is -46.74%.

`COc1ccc(C)cc1NC(=O)Nc1cnc(N2CCCC2)nc1`: the “Percent Effect” value (30 µM, 30.03 µM) is given as -9.808%.

Regarding `COCCCN(C)c1cc(C(F)(F)F)nc(-c2cccnc2)n1`, the “Percent Effect” value (30 µM, 30.03 µM) is on record as 14.1%.

In the case of `O=C(CCN1CCc2ccccc21)N1C[C@@H](O)[C@H](N2CCCC2)C1`, the “Percent Effect” value (30.3 µM, […]) is recorded as -36.76%. On the same count and under the same terms, under `CC(=O)N1CCCC2(C1)CN(c1nncs1)CCO2.O=C(O)C(F)(F)F` (stereo not given) stands -90.31%; under `Cc1cc(-c2cnc(NCc3ccccn3)nc2C(C)C)on1`, 94.64%; under `CSCC[C@@H](CO)Nc1ccc(-c2nc(-c3ccccc3C)no2)cn1`, 99.8%.

For `CN(Cc1cccnc1)C1CC2(CCN(c3ncccn3)CC2)C1.O=C(O)C(F)(F)F.O=C(O)C(F)(F)F`, under “30.3 µM, […]”, the “Percent Effect” value is -50.17%. Take `COCC(=O)N1CCCCC1c1nc(N(C)C)ncc1-c1cc(C)no1` (stereo not given): the “Percent Effect” value (30.3 µM, […]) is recorded as -6.324%.

For the compound `CO[C@@H]1CCN(C(=O)c2ccccn2)[C@H]1Cc1ccccc1.O=C(O)C(F)(F)F`, under “30.3 µM, […]”, the “Percent Effect” value is listed as 3.29%. Same read-out and setting: as for `CN1CCCC[C@@H]2[C@H]1[C@@H](c1ccccc1)CCN2C(=O)c1ccccn1`, the figure is 12.07%.

Regarding `COc1ncc(-c2cc(-c3ccn(C)c3)nc(N)c2C#N)cn1`, the “Percent Effect” value (30 µM, 30.03 µM) was -14.16%.

Regarding `Cc1nc(-c2ccc(CO)cc2)cc(C2CCNCC2)n1.Cl`, the “Percent Effect” value (30.3 µM, […]) is -17.1%. Still for that read-out and setting: under `CCCn1ccnc1-c1cccc(NC(=O)C2CCCOC2)c1` (stereo not given) stands -87.17%; under `COc1cc(CCC(=O)N2CCC(c3cc4nccnc4[nH]3)CC2)on1`, 60.69%. Turning to `O=C(C1CCCC1)N1CCC2(CC1)COCCN2CC1CC1.O=C(O)C(F)(F)F`, the “Percent Effect” value (30.3 µM, […]) is on record as -13.33%. Same read-out and setting: as for `COc1cccc(CNc2cc(CO)ccc2Cl)c1`, the figure is -53.68%.
